Compound activity from PubChem.
GLA inh pH 4.5: qHTS Assay for Inhibitors of Human alpha-Galactosidase at pH 4.5; Alpha-galactosidase A (Homo sapiens), P06280; purified enzyme, 4-MU-alpha-Gal fluorescence, pH 4.5; activity change, negative = inhibition, % at 105 µM; 230,000 tested, under 10 active;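 further: 0% = full activity with enzyme and -100% = basal without enzyme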
GLA spleen mod: qHTS Assay for Inhibitors and Activators of Human alpha-Galactosidase From Spleen Homogenate; 240,000 compounds, 0.008% hits; Potency, µM (doses to about 80 µM), for the others: at the highest dose activity change, negative = inhibition, actives largely listed as inhibitors; Alpha-galactosidase A (Homo sapiens), P06280; human spleen homogenate, 4MU-alpha-Gal fluorescence, 40 min; AID 2107, 2009;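 further: potency means the concentration at half of the fitted maximal effect; 0% = enzyme with vehicle and -100% = no enzyme basal signal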
Target sequence (P06280 32-429 limits assumed): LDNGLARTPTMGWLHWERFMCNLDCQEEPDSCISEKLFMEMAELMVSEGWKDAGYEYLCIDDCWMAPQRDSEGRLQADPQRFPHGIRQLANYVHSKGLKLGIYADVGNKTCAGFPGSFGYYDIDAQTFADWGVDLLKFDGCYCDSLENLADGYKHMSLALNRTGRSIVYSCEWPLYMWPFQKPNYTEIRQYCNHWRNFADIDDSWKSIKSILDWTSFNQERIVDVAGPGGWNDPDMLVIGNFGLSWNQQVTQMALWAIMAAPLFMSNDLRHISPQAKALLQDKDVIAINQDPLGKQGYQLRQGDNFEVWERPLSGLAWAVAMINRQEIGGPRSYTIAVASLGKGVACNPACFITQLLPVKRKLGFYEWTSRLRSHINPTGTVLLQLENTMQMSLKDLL
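qHTS titration in buffer at pH 5.0. Alpha-galactosidase activity in spleen homogenate was measured via 4-methylumbelliferone release from 1 mM fluorogenic substrate after 40 min at 37C and a pH 10 stop. AC50 came from Hill fits of control-normalized data.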
PKM2 act: qHTS Assay for Activators of Human Muscle isoform 2 Pyruvate Kinase. Pyruvate kinase PKM (Homo sapiens), P14618. 260,000 compounds, 0.34% hits. Potency, µM (series often up to 57.5 µM), without a hit: at the top dose activation, most hits filed as activators. purified PKM2, Kinase-Glo ATP luminescence, activation; response scale: 0% is enzyme alone, no compound. AID 1631, 2009; further: potency means the concentration at half of the fitted maximal effect; on the % scale 0 is the no-effect control and ±100 the full control effect; nearly all actives have a fitted effect of over 55% in size
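Purified hPK-M2 (>95%) run at intermediate activity with 0.1 mM ADP and 0.5 mM PEP in 50 mM imidazole pH 7.2, KCl, MgCl2; 1 h room temperature. ATP formed read by Kinase-Glo luminescence; normalized to uninhibited and no-enzyme controls.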
HTT ATP protect: qHTS Multiplex Assay to Identify Dual Action Probes in a Cell Model of Huntington: Cytoprotection (ATP). PC12 HTT-Q103 induced, cytoprotection, ATP luminescence, 40 h. Potency, µM (doses to about 56.4 µM), without a hit: cytoprotection (ATP increase), actives largely listed as activators. 230,000 compounds, 0.14% hits. AID 1471, 2008; further: potency means the concentration at half of the fitted maximal effect; % of control where 0% means no effect; nearly all actives have a fitted effect of over 45% in size
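PC12 cells stably carrying ecdysone-inducible Htt exon 1 (Q103)–GFP were induced with 100 nM tebufenozide (final) alongside library compounds in a dose series. Cytoprotection was scored as retained ATP by ATPlite luminescence.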
HTT aggregate: qHTS Multiplex Assay to Identify Dual Action Probes in a Cell Model of Huntington: Aggregate Formation (GFP). PC12 HttQ103-GFP aggregates, Acumen cytometry, 40 h. Potency, µM (titrated, usually from 46.1 µM), for inactives: at the top dose activity change, negative = inhibition, most hits filed as inhibitors. 220,000 compounds, 1.1% hits. AID 1688, 2009; further: potency means the concentration at half of the fitted maximal effect; on the % scale 0 is the no-effect control and ±100 the full control effect; nearly all actives have a fitted effect of over 60% in size
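Ecdysone-promoter PC12 model expressing HTT exon 1 Q103 fused to GFP, induced by tebufenozide at 100 nM final. Compounds titrated; aggregates sized 1–25 µm scored on a 488 nm laser cytometer.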
The depositor's hits bear a star; ? = inconclusive; · = not tested or not shown; ! = a repeat was not active; [ ] = remark or other dose. The list is not random: actives were taken first. Their share in the collection is about 1.2%. The call rests on the fitted dose curve; in most records, active means well fitted curve in the direction sought with a large enough effect; inconclusive means small, poorly fitted or top-dose-only effect, or another doubt; inactive means no such curve, though single readings can be large; an effect the other way counts as inactive or inconclusive.

SMILES	GLA inh pH 4.5	GLA spleen mod	PKM2 act	HTT ATP protect	HTT aggregate
COc1ccc(C(=O)c2c(C)c3ccccc3n2CC(O)CNC(C)C)cc1 (configuration not stated)	?	3%	-14%	·	22µM*
CCCN1CC=C2C(C#N)=C(N)C(C#N)(C#N)C(c3cccc(OC)c3OC)C2C1 (configuration not stated)	-8	18%	-8%	23%[10 µM]	?
CCN(c1cccc(C)c1)c1ncnc2nc[nH]c12	4	-2%	0%	0%[10 µM]	8.9µM*
COc1ccccc1-c1cncnc1NCc1cccs1	·	6%	·	?	·
Cc1ccc(C)c(NC(=S)NNC(=O)c2csc3c2CCCC3)c1	-4	4%	0%	11%	25µM*
Cc1[nH]nc(SCC(=O)Nc2cccc(O)c2)c1[N+](=O)[O-]	-3	10%	10µM*	15%[10 µM]	-4%
COC(=O)C1=C(C(=O)OC)[C@@H]2Nc3ccccc3[C@@]23C[C@@H](C(=O)OC)N(S(=O)(=O)c2ccc(C#N)cc2)C3=N1	9	0%[17.5 µM]	-5%[11.5 µM]	-17%[10 µM]	·
CCCN(Cc1cc2cccc(C)c2[nH]c1=O)C(=O)c1cccc(OC)c1	·	·	·	-16%[0.074 µM]	·
CC(C)/C(=N/[N+](C)(C)C)c1ccccc1	·	·	·	3%[10 µM]	·
C=Cc1ccc([C@H]2N[C@@H](C(=O)O)CC[C@@H]2C)cc1	·	10%[17.5 µM]	·	-9%[10 µM]	·
CCOc1cc(/C=C2/C(=O)ON=C2C)ccc1OCc1ccccc1F	3	2%	16µM*	-19%	12%
C=CCNc1nc(-c2sc(NC(=O)CC)nc2C)cs1	-16	2%	1%	-19%[10 µM]	?
CCOC(=O)Cc1nnc2c(Nc3ccccc3F)nc3nonc3n12	8	1%	1%	-1%[10 µM]	16µM*
O=C(Nc1ccccc1)C1=C(c2ccccc2)S(=O)(=O)CCS1(=O)=O	2	0%	-35%	-162%	5µM*
C1CCC(C(CC2CCCCN2)C2CCCCC2)CC1 (configuration not stated)	-12	4%	1%	-99%	25µM*!
CCCCc1nc2c(c3c1C[C@H](C)OC3)CN(C(=O)c1cc(I)ccc1F)CC2	6	7%[17.5 µM]	2%[11.5 µM]	-13%[10 µM]	·
O=[N+]([O-])c1ccc(Oc2ccc(F)cc2)c2ccncc12	2	12%	-7%	-3%	10µM*
O=c1ccccn1Cc1c(F)cccc1Cl	-1	-13%	-1%	0%	-5%[9.22 µM]
Nc1ccc2cc3ccc(N)cc3nc2c1	·	·	·	-17%	13µM*
Cc1cc(C)c2nc(C(F)(F)F)c(C#N)c(N)c2c1	-6	7%	0%	37%[10 µM]	5.6µM*
Cc1sc(NC(=O)CN2CCOCC2)nc1-c1ccc2c(c1)CCN2S(=O)(=O)c1ccccc1	-22	4%	3%	-17%	7.1µM*
COCCCNCCCOc1ccc(Cl)cc1C(C)(C)C	-16	-3%	-13%	·	7.9µM*
Cc1cccc(-n2ncc3c(N4CC(C)CC(C)C4)ncnc32)c1 (configuration not stated)	-4	-3%	-7%	-98%	22µM*
Cc1cc(C2=CC(C)(c3cc(C)oc3C)Nc3nc(C(F)(F)F)nn32)c(C)o1 (configuration not stated)	-8	-1%	22µM*	?	-43%
COc1ccc(NC(=O)c2sc(SCc3ccccc3)nc2N)cc1	-7	0%	-6%	2%[10 µM]	25µM*
SMILES	GLA inh pH 4.5	GLA spleen mod	PKM2 act	HTT ATP protect	HTT aggregate
Cc1ccc2[nH]c(=O)c(C(c3nnnn3C(C)(C)C)N3CCN(C(=O)c4ccco4)CC3)cc2c1 (configuration not stated)	2	29%	25µM*	-8%	23%
O=c1c(-c2ccc(F)c(F)c2)nc2cncnc2n1Cc1ccc(F)cc1	·	-7%	·	-14%	·
COc1cccc(-n2nc(C(N)=O)c(O)cc2=O)c1	8	-5%	0%	-15%	2%
N#C/C(=C\c1cc([N+](=O)[O-])ccc1Cl)C(N)=O	3	-2%	-1%	1.3µM*	6%
CCOc1cc(OCC)c(C(=O)CCC(=O)O)cc1OCC	·	·	·	17%	21%
[O]=[Bi][O]C(=O)[O][Bi]=[O]	·	·	·	20%	14%
CC1CCc2c(sc3ncnc(NCCN4CCOCC4)c23)C1 (configuration not stated)	6	3%	-7%	-15%[10 µM]	-3%[9.22 µM]
CCc1cc(-c2[nH]ncc2-c2ccc3c(c2)OCO3)c(O)cc1O	·	-4%	-5%	-24%	11µM*
Cc1cccc2cc(C(c3nnnn3C(C)(C)C)N3CCN(C(=O)c4ccco4)CC3)c(=O)[nH]c12 (configuration not stated)	-6	4%	30%	17%[1.9 µM]	4%
Cc1ccc(Sc2ncnc3onc(C)c23)c(C)c1	5	0%	-14%	?	·
CN(C1CCCCC1)S(=O)(=O)c1ccc(NC(=O)c2ccc(Br)o2)cc1	-17	-7%	-16%	1%[10 µM]	22µM*
Cc1noc2ncnc(Sc3ccccc3Cl)c12	1	7%	-10%	-83%	5µM*
COc1cccc(-c2cncnc2Nc2ccc(F)cc2)c1	·	-9%	·	6%	·
O=[N+]([O-])c1ccc(Nc2nc3ccccc3s2)cc1	·	·	·	-2%[10 µM]	·
Cc1cccc(CSc2ncnc3ccccc23)c1	-9	3%	19%	-9%	-26%
O=P(O)(O)OC1[C@H](O)[C@H](OP(=O)(O)O)C(OP(=O)(O)O)[C@H](OP(=O)(O)O)[C@H]1O (some centres not stated)	-2	-19%[3.15 µM]	·	-32%[1.9 µM]	·
COc1ccc(O[C@H]2C=C[C@@H](c3ccccc3)O[C@H]2COC(=O)CC/C(C)=N\O[C@@H](C)CN2CCCc3nc(C)c(C)cc32)cc1	·	-2%[17.5 µM]	·	-11%[10 µM]	·
CC(=O)c1c(O)cc(C)n(Nc2nc(C)cc(C)n2)c1=O	-1	12%	-16%	-2%	1.3µM*
Cc1ccc(S(=O)(=O)c2c(N)n(Cc3ccco3)c3nc4ccccc4nc23)cc1C	2	?	?	-11%	13µM*
CCCC[C@@H]1C[C@H]1C(NC(=O)c1ccccc1)c1ccc(C(F)(F)F)cc1 (some centres not stated)	-4	3%	-5%	-44%	·
